Data reported in PubChem BioAssay AID504332 (National Center for Advancing Translational Sciences (NCATS), 2011).
The campaign covered roughly 350,000 compounds. About 31,000 (8.9%) were called active. Another 15% or so got no clear call; they are omitted. Calls come from the whole dose curve; as a rule, active = well fitted inhibition curve with a large enough effect; inconclusive = small, poorly fitted or top-dose-only effect; inactive = no such curve, though single readings can be large or run the other way. The full list was thinned out, with actives kept by preference.

These compounds were tested against Histone-lysine N-methyltransferase EHMT2 (Homo sapiens) (UniProt Q96KQ7) (assay: qHTS Assay for Inhibitors of Histone Lysine Methyltransferase G9a). Conditions: G9a H3K9 monomethylation, AlphaScreen, 2 h; series mostly up to 59 µM; activity, negative = inhibition: at the top concentration.
In short: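 Chemiluminescent proximity detection of H3K9 monomethylation, read after 10 min bead incubation in the dark. Reaction: 20 nM G9a, 500 nM biotin-H3K9 peptide, 20 uM SAM cofactor, 2 h, room temperature, following 15 min enzyme-compound preincubation.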
% is set by controls: 0 for no effect and ±100 for the full control effect; potency is the fitted concentration of half-maximal effect.
Note: nearly all actives have a fitted effect of over 75% in size.

Sequence of Histone-lysine N-methyltransferase EHMT2 (Homo sapiens) (Q96KQ7 913-1193 limits assumed): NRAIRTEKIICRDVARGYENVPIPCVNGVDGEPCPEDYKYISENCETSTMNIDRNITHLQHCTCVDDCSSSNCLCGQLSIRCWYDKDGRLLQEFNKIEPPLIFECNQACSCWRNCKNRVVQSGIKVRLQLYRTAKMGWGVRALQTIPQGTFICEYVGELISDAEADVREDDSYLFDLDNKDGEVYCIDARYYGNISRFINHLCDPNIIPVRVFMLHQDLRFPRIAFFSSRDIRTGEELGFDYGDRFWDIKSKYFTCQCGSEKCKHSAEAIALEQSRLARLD

Compound	activity, negative = inhibition	Potency
COc1ccc2oc(C(=O)N(CC(C)C)C3CCS(=O)(=O)C3)c(C)c2c1 (configuration not stated)	7.64% [at 0.501 µM] (inactive)	
CC1(C)CC(CCC(=O)Nc2ccccc2Cl)C(=O)O1 (configuration not stated)	20.1% (inactive)	
CCc1ccc(Nc2n[n+](-c3ccccc3)c(-c3cccc(Cl)c3Cl)s2)cc1	10.7% [at 2.33 µM] (inactive)	
COc1ccc(OCc2ccc(-c3nc(C#N)c(N4CCN(c5ccccc5)CC4)o3)o2)cc1	-29% (inactive)	
COc1ccc(NC(=O)Cn2c(-c3ccc(OC)cc3)cn(-c3ccc(C)cc3)c2=O)cc1	-31.1% [at 12.7 µM] (inactive)	
CCN(CC)S(=O)(=O)c1ccc2c(c1)N(CC(=O)NCc1ccccc1)C(=O)CS2	7.17% (inactive)	
COC(=O)Cn1cc(C(=O)c2cccs2)c2ccccc21	10.8% [at 12.7 µM] (inactive)	
Cc1ccc(C(=O)Nc2cccc3ncccc23)cc1[N+](=O)[O-]	35.3% [at 12.7 µM] (inactive)	
CCCC(=O)C1=C(N(C)c2ccccc2)CC(C)(C)C(C(=O)OC)C1=O (configuration not stated)	-30.5% (inactive)	
CN1CCN(S(=O)(=O)c2ccc3[nH]cc(C(=O)O)c(=O)c3c2)CC1		56.2 µM (active)
Cc1cc(C)cc(NC(=S)NCCCN2CCOCC2)c1	18% (inactive)	
COC1=C(N2CCOCC2)C(=O)c2ccccc2C1=O		3.55 µM (active)
O=S(=O)(NCC(c1ccccc1)N1CCc2ccccc21)c1ccccc1 (configuration not stated)		15.8 µM (active)
CN(C)NC(=O)C(NC(=O)c1ccc(N)cc1)C12CC3CC(CC(C3)C1)C2 (configuration not stated)		44.7 µM (active)
Cc1ccc(C(=O)NC(=S)NCCN2CCOCC2)cc1	-39.8% (inactive)	
CCS(=O)(=O)N1CCc2cc(C(=O)NCc3ccc(C)cc3)ccc21	-2.49% (inactive)	
CCC(C(=O)Nc1cccc(Cl)c1C)n1nc(-c2ccc(C)cc2)ccc1=O (configuration not stated)	-3.11% (inactive)	
COc1cccc(C(=O)NC2(C(F)(F)F)C(=O)Nc3c2c(=O)[nH]c(=O)n3-c2ccc(C)cc2)c1 (configuration not stated)	-0.967% (inactive)	
COc1cccc(N2CCN(S(=O)(=O)c3ccc4c(c3)CCCN4C(C)=O)CC2)c1	3.68% (inactive)	
CCn1c(=O)n(CC)c2cc(N3CCCC3)c(NC(=O)c3ccccc3Br)cc21		44.7 µM (active)
COc1ccc(OC)c(S(=O)(=O)Nc2c(C)nn(C)c2C)c1	3.63% [at 12.7 µM] (inactive)	
CC(CC(=O)Nc1cc(C(F)(F)F)ccc1Cl)c1ccccc1 (configuration not stated)	9.26% (inactive)	
CCOC(=O)N1CCC(NC(=O)c2cnn(-c3cccc(C)c3)c2C2CCN(C(=O)OC(C)(C)C)CC2)CC1	-20.7% (inactive)	
COc1cc(OC)cc(-c2nnc(N(C)C(=O)c3ccncc3)s2)c1	-3.36% [at 102 µM] (inactive)	
CCN1C(=O)[C@H]2[C@@H](c3ccc(SC4CCCCC4)c(OC)c3)N[C@@](Cc3ccccc3)(C(=O)OC)[C@H]2C1=O	20.9% [at 2.33 µM] (inactive)	
COCc1cc(=O)oc2cc(NS(=O)(=O)c3ccc(C)cc3)ccc12	-1.12% [at 102 µM] (inactive)	
CC1CCCN(C(=O)c2ccc3c(c2)C(=O)N(CCC2=CCCCC2)C3=O)C1 (configuration not stated)		39.8 µM (active)
